# Source: PubChem BioAssay (National Center for Advancing Translational Sciences (NCATS))
# SMN2 splice enh: enhancers of SMN2 splice variant expression. Potency, µM (series often up to 46.1 µM), for inactives: at the highest dose activity change, positive = activation, hits mostly activators. HEK293 SMN2-luciferase splicing reporter, luminescence, 30-36 h. AID 1458. 210,000 compounds, 2.8% hits; also: % of control where 0% means no effect; nearly all actives have a fitted effect of over 55% in size
#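 HEK293 cells carry an SMN2 minigene-luciferase reporter in which exon 7 inclusion puts luciferase in frame. Cells were seeded at 2000 cells/well, attached for 10-12 hours, then exposed to compounds for 30-36 hours at 37C before ONE-Glo luminescence.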
# Rab9 promoter act: activators of Rab9 promoter | Huh7 Rab9 promoter-luciferase reporter, luminescence, 24 h | Potency, µM (highest dose often 9.22 µM), without a hit: at the highest dose activation, negative = inhibition, hits mostly activators | 320,000 compounds, 2.8% hits; also: % of control where 0% means no effect; nearly all actives have a fitted effect of over 60% in size
#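 Cell-based reporter: Huh7 stable for Rab9 promoter-driven luciferase, plated in reduced-serum medium with 10% FBS at 1500 cells/well, compound-treated 24 h at 37 °C, luminescence read after 10 min reagent.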
# NPC1 promoter act: NPC1 promoter activation; Potency, µM (titrated, usually from 9.22 µM), inactives show at the top dose activation, hits mostly activators; 320,000 compounds, 2.4% hits; Huh7 NPC1 promoter luciferase reporter, 24 h; AID 485313; also: % of control where 0% means no effect; nearly all actives have a fitted effect of over 60% in size
#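 Luminescence from an NPC1 promoter-driven luciferase reporter in stably transfected Huh7 cells was measured after 24 h compound treatment at 37 °C, followed by 10 min ambient incubation with luciferase detection reagent.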
# FLuc modulator: counter-screen for miR-21 project: firefly luciferase inhibitors or activators. P08659. purified FLuc, Km substrates, luminescence inhibition. Potency, µM (top dose mostly 57.5 µM), inactives show top-dose activity change, negative = inhibition, hits mostly inhibitors. 360,000 compounds, 6.9% hits;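 also: plate controls were vehicle for no effect and reference inhibitor for full effect; nearly all actives have a fitted effect of over 55% in size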
# Target sequence (P08659 whole entry, looked up): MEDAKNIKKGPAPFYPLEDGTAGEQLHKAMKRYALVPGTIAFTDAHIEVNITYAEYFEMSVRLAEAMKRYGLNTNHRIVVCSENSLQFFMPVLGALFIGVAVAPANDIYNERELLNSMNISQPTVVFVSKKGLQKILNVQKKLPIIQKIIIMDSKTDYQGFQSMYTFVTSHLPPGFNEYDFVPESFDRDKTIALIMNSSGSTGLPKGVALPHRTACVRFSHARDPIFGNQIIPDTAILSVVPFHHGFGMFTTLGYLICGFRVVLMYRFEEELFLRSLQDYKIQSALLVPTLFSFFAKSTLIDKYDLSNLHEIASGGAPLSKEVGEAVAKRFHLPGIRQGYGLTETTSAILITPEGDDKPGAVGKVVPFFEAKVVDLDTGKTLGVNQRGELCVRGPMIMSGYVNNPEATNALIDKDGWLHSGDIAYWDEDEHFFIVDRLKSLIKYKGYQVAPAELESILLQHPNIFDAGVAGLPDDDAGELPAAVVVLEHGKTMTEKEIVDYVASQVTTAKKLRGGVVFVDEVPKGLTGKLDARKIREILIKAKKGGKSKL
#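 Purified P. pyralis luciferase (10nM final) with 10uM D-luciferin and 10uM ATP (Km levels) in 50mM Tris acetate pH 7.5, 10mM Mg acetate, 0.01% Tween-20, 0.05% BSA; qHTS 6-point titration, ~60 µM downward; luminescence read.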
# ELG1 genotox: induces genotoxicity in HEK293T cells with luciferase-tagged ELG1; HEK293T ELG1-luciferase reporter, luminescence, 16 h; Potency, µM (top dose mostly 46 µM), for inactives: top-dose activity change, positive = activation, usual class: activators; 330,000 compounds, 1.3% hits; also: % of control where 0% means no effect; nearly all actives have a fitted effect of over 60% in size
#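 Quantitative HTS format in 1536-well plates. HEK293T ELG1-luciferase reporter cells receive test compound and are incubated 16 hr at 37 °C, 5% CO2; ONE-Glo added, 30 min room temperature, then luminescence read.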
# An asterisk follows results filed as active; u = inconclusive; x = not tested or not shown; [ ] = dose if it differs, or a comment. An excerpt weighted towards active compounds, which were near 7.4% of everything screened. Calls follow the shape of the dose curve; as a rule, active = well fitted curve in the direction sought with a large enough effect; inconclusive = small, poorly fitted or top-dose-only effect, or another doubt; inactive = no such curve, though single readings can be large; an effect the other way counts as inactive or inconclusive. Potency is read from the fitted curve at half-maximal effect.
SMILES,SMN2 splice enh,Rab9 promoter act,NPC1 promoter act,FLuc modulator,ELG1 genotox
COc1ccc(C2N(c3ccc4c(c3)OCCO4)C(=O)C2(F)F)cc1OC (centres undefined),x,-0.2%,2.4%,6.4%,0.2%
O=C(CSc1ccccn1)c1ccc2c(c1)OCO2,11.2µM*,2.51µM*,3.55µM*,10.7µM*,4.61µM*
Cc1ccc2c(CC(=O)Nc3ccc(N4CCN(C)CC4)cc3C)coc2c1,-3.4%,4.5%,u,8.49µM*,-0.8%
CCCN(CCC)CCNC(=O)c1cc2c(=O)oc3ccc(C)cc3c2s1,-9.5%,x,x,1.7%,x
CCN1CCN(C(=O)c2ccc3c(c2)N(Cc2cc(C)ccc2C)C(=O)c2ccccc2S3=O)CC1 (centres undefined),5.8%,x,x,-4.1%,x
CCCc1c(C(=O)N/N=C/C(C)=C/c2ccccc2)nnn1-c1nonc1N,x,13.9%,12.9%,2.39µM*,7.1%
Cn1c(C(=O)NCCc2ccccc2)cc2cc(S(=O)(=O)N3CCCCC3)ccc21,x,x,x,2.8%,x
COc1ccc(Cl)cc1NC(=O)Cn1c(=O)c(-c2ccccc2NC(C)=O)nc2ccccc21,x,x,x,-2.0%,x
O=C(O)c1ccc(N/N=C/c2ccc(C(F)(F)F)cc2)cc1,-54.6%,u,-15.6%,0.213µM*,0.103µM*
CSc1ccccc1C(=O)Nc1cc2c(cc1C(=O)O)OCCCO2,x,-1.4%,-2.2%,u,8.9%
Cc1ccc(-c2n[nH]c(=S)n2/N=C/c2c(C)nn(-c3ccccc3)c2C)cc1,-5.7%,-2.1%,-4.5%,7.1%,-2.4%
CC1O[C@@H](OCC2O[C@@H](Oc3cc(O)c4c(c3)OC(c3ccc(O)cc3)CC4=O)[C@H](O)[C@@H](O)[C@@H]2O)[C@H](O)[C@H](O)[C@H]1O (some centres undefined),x,1.4%,-1.4%,-1.8%,0.1%
COc1ccc2ccccc2c1/C=N/Nc1cccc(C(=O)O)c1,x,0.891µM*,1.12µM*,8.49µM*,u
CC(=O)c1cccc(NC(=O)c2ccc3c(=O)n4c(nc3c2)CCCCC4)c1,13.6%,22.6%,13.5%,15.1µM*,-6.1%
O=C(O)c1ccc(N/N=C/C=C/c2ccccc2)cc1,x,0.251µM*,0.316µM*,0.601µM*,u
CCN(CC)c1ccc(/C=N/NC(=O)c2ccc(Br)o2)cc1,11.2µM*,3.16µM*,2.24µM*,3.01µM*,u
O=C(/C=C/c1ccc2c(c1)OCO2)c1ccccn1,x,3.55µM*,2.24µM*,0.338µM*,u
COc1ccc(-c2cn3nc(N4CCC(C(=O)NCc5cccc(Cl)c5)CC4)sc3n2)cc1,x,x,x,6.3%,x
COC(=O)c1ccc(Cl)cc1NC(=O)N1CC(C)Oc2ccccc21 (centres undefined),x,x,x,-2.7%,x
NC(=O)[C@H]1CC2(CC(c3cccc(NC(=O)COc4ccc(Cl)cc4)c3)=NO2)CN1C(=O)c1ccccc1C(=O)c1ccccc1 (some centres undefined),x,-3.9%,-3.2%,u,-11.2%
Cc1nc(-c2ccccc2Cl)sc1C(=O)/C=C/N(C)C,u,1.78µM*,3.16µM*,16.9µM*,u
C/C=C/C(=O)N1CC2(CC(c3cccc(NC(=O)COc4ccc(Cl)cc4)c3)=NO2)C[C@@H]1C(N)=O (some centres undefined),x,-6.0%,u,19µM*,-4.3%
Fc1ccc(C2=NC(c3cccc(C(F)(F)F)c3)=Nc3ccccc3N2)cc1,-10.1%,x,x,5.4%,x
COc1ccc(-c2csc3nc(-c4ccccc4OC)oc(=O)c23)cc1,-33.8%,-7.0%,-2.8%,u,1.8%
CCOc1ccc(NC(=O)C(C)Sc2nnc3cc(C)c4ccccc4n23)cc1 (centres undefined),x,x,x,2.2%,x
SMILES,SMN2 splice enh,Rab9 promoter act,NPC1 promoter act,FLuc modulator,ELG1 genotox
O=C(NC1CCCCCC1)c1ccc(N2CCCC2=O)cc1,12.6µM*,3.16µM*,3.98µM*,13.5µM*,9.2µM*
Cc1ccccc1Nc1c(-c2ccncc2)nc2ccc(Br)cn12,12.6µM*,1.9%,-0.3%,2.6%,-5.4%
Cc1cccc(/N=C/c2c(O)[nH]c3ccccc23)n1,u,3.55µM*,u,4.26µM*,u
COC(=O)c1sccc1NC(=O)Nc1ccc(F)cc1F,x,1.9%,-3.3%,21.3µM*,4.1%
O=C(O)c1ccc(-n2c(/C=C\c3ccc(O)cc3)nc3ccccc3c2=O)cc1,-8.7%,x,x,u,x
CCCOc1ccc(C(=O)Nc2ccc(C)cc2[N+](=O)[O-])cc1,-14.6%,u,u,-10.0%,3.0%
Fc1ccc(-c2nc3ccccc3[nH]2)cc1,10µM*,2.51µM*,2.51µM*,12µM*,u
N/C(=N\OC(=O)c1cc(Cl)ccc1Cl)c1cccnc1,u,u,14.0%,9.53µM*,20.6µM*
COc1ccc(Nc2nc(-c3ccccc3)nc3ccccc23)c(OC)c1,-12.4%,-4.5%,-12.0%,-18.9%,-6.1%
